# HP1b chromo inh: inhibitors of HP1-beta chromodomain binding to methylated histone tails; AlphaScreen HP1-beta / biotin-H3K9me3 peptide binding; Potency, µM (titrated, usually from 114 µM), for inactives: at the top dose activity change, negative = inhibition, usual class: inhibitors; hit rate 0.56% among 390,000; AID 540317; note: potency is the fitted concentration of half-maximal effect; nearly all actives have a fitted effect of over 70% in size
#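 Compound inhibition of the preformed complex between 50 nM HP1-beta and 50 nM biotinylated H3K9me3 peptide was read by AlphaScreen. Buffer was PBS pH 7.4 with 0.01% Tween-20. Incubations ran 30 min at room temperature, with 10 ug/mL donor/acceptor beads.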
# TDP1 block: blocks human tyrosyl-DNA phosphodiesterase 1; Q9NUW8; Potency, µM (series often up to 130 µM), without a hit: at the top dose activity change, negative = inhibition, most hits filed as inhibitors; recombinant TDP1, AlphaScreen DNA substrate cleavage; hit rate 0.28% among 350,000; note: potency is the fitted concentration of half-maximal effect; % is set by controls: 0 for no effect and ±100 for the full control effect; nearly all actives have a fitted effect of over 40% in size
# Target sequence (Q9NUW8 whole entry, looked up): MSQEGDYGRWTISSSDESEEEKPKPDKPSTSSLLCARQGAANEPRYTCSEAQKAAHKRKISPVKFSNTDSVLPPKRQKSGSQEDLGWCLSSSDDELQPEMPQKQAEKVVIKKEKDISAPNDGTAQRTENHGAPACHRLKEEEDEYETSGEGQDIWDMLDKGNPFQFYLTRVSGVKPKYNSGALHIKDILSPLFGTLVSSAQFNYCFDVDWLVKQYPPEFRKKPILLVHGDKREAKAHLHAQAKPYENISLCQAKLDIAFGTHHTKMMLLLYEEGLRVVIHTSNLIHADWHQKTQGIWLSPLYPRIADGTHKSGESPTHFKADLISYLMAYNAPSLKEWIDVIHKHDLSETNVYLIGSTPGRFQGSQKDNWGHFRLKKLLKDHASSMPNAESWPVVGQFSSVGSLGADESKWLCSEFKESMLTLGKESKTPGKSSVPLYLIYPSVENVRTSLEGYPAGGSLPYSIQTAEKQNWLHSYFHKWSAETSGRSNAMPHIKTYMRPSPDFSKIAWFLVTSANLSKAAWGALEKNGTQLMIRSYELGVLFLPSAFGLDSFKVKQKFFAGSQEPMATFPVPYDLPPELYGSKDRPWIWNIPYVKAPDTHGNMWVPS
#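 Steps: enzyme plus compound, 15 min RT; add biotin/phosphotyrosine-FITC oligonucleotide (15 nM final), react 5 min; add donor/acceptor beads (10 ug/ml final), 10 min; read AlphaScreen. Tdp1 at 1 nM final.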
# BAZ2B block: BAZ2B (human) inhibition. Q9UIF8. AlphaScreen BAZ2B-H3K14Ac peptide displacement. Potency, µM (titrated, usually from 114 µM), inactives show at the highest dose activity change, negative = inhibition, actives largely listed as inhibitors. hit rate 4.4% among 360,000. AID 504333; note: potency is the fitted concentration of half-maximal effect; % is set by controls: 0 for no effect and ±100 for the full control effect; nearly all actives have a fitted effect of over 60% in size
#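 AlphaScreen displacement: compounds (up to 110uM) incubated 30 min at room temperature with a preformed 50 nM BAZ2B/50 nM biotinylated H3K14Ac peptide complex in PBS pH 7.4 with Tween-20. Donor and acceptor beads at 10 ug/mL final added, 20 min light-protected before reading.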
# Six1-Eya2 blk: inhibitors of human Six1/Eya2 interaction; activity change, % (no concentration beside the values); AlphaScreen GST-Six1/His-Eya2 binding, biochemical; active compounds read low; hit rate 0.56% among 360,000; Q15475+O00167; in the data active = activity change below about -65%; inconclusive = mostly about -30% to -63%; note: % is set by controls: 0 for no effect and ±100 for the full control effect
#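 Compounds are tested against tagged Six1 and Eya2 proteins bridged by glutathione donor and nickel acceptor beads; after a one-hour incubation at 37 °C without light, AlphaScreen emission is recorded.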
# CtBP-E1A inh: CtBP/E1A binding inhibition; AID 651724; hit rate 0.49% among 340,000; activity change, % (test concentration not listed); AlphaScreen GST-E1A/His-CtBP binding, 1536-well; active compounds read low; in the data active = activity change below about -65%; inconclusive = mostly about -30% to -63%; note: % is set by controls: 0 for no effect and ±100 for the full control effect
#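 In 5 uL wells, 23 nL compound meets equimolar GST-E1A and His-CtBP (5X stock 125 nM each) for 2 h, 37 °C. Beads (5X, 50 ug/mL) then 1 h, 37 °C, dark.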
# JMJD2A Tudor inh: inhibitors of human JMJD2A Tudor domain; O75164; AlphaScreen JMJD2A-Tudor / H3K4me3 peptide binding; hit rate 4.4% among 390,000; Potency, µM (series often up to 114 µM), for the others: at the top dose activity change, negative = inhibition, usual class: inhibitors; AID 504339; note: potency is the fitted concentration of half-maximal effect; % is set by controls: 0 for no effect and ±100 for the full control effect; nearly all actives have a fitted effect of over 50% in size
# Starred values were filed as active, the others as inactive; ? = inconclusive; . = no result given; [ ] = remark or other dose. Shown are actives, neighbours in structure and some others; about 5.3% of the full set was active somewhere. Unless noted, calls come from the whole dose curve; as a rule, active = well fitted inhibition curve with a large enough effect; inconclusive = small, poorly fitted or top-dose-only effect; inactive = no such curve, though single readings can be large or run the other way.
SMILES,HP1b chromo inh,TDP1 block,BAZ2B block,Six1-Eya2 blk,CtBP-E1A inh,JMJD2A Tudor inh
COC(=O)C1=C(C)NC(=O)C1(NC(=O)c1ccc(Cl)cc1)C(F)(F)F (stereo unspecified),17%,9%,-10%,.,.,-5%
O=C(Nc1ccc2nc3n(c(=O)c2c1)CCCCC3)C(=O)N1CCN(c2ccc(F)cc2)CC1,?,5%,-20%,1,0,20µM*
CCN(CC)CCN1C(=O)C(O)=C(C(=O)c2cccs2)C1c1ccc(C)o1 (stereo unspecified),23%,-1%,3%,3,4,?
Oc1c(CN2CCCCC2)ccc2cccnc12,15%,.,.,-80*,-93*,20µM*
O=C(CN1CCN(c2ccccn2)CC1)N1c2ccccc2CCc2ccccc21,18µM*,-2%,32µM*,-2,-3,3.2µM*
COCCn1c(=S)[nH]c2cc(C(=O)NCCCN3CCOCC3)ccc2c1=O,69%,5%,?,0,44,25µM*
O=S(=O)(Nc1nccs1)c1ccc(NCc2cc(Br)cc(Br)c2O)cc1,-13%,7%,?,-90*,.,?
O=C(Cn1c(=O)c(C(F)(F)F)nc2ccccc21)Nc1ccc(Br)cc1F,-6%,3%,0%,.,.,-16%
CCC(=O)Nc1nc(CC(=O)Nc2ccccc2)cs1,-1%,0%,-2%,4,7,-31%
Cc1ccc(C)c(Nc2nn3c(=O)c4ccc(C(=O)N(C)Cc5ccccc5)cc4nc3s2)c1,9%,8%,-29%,.,.,-31%
C[N+]1(C2CCC3CCC2C3O)CCCC1 (stereo unspecified),27%,5%,50µM*,2,4,4%
CC(C)(C(O)c1ccc([N+](=O)[O-])cc1)[N+](=O)[O-] (stereo unspecified),.,6%,.,.,.,.
COc1cc(Cl)c(C)cc1NC(=O)C(OC(=O)CNC(=O)c1ccccc1)c1ccccc1 (stereo unspecified),.,-2%,.,.,.,-22%
Cc1cc2nc3c(=O)[nH]c(=O)nc-3n(CC(O)C(O)C(O)CO)c2cc1C (stereo unspecified),.,8%,.,.,.,.
CCCC(=O)N(Cc1cc(=O)[nH]c2ccccc12)c1ccc(C)cc1,-9%,.,-3%,0,3,89µM*
COc1ccccc1CNC(=O)c1ccc2c(c1)nc(C)n2-c1ccccc1OC,19%,4%,0%,.,.,-22%
Clc1ccccc1-c1ncc2ccccn12,?,4%,56µM*,-9,0,18µM*
S=c1[nH]nc(-c2ccc(Br)cc2)n1Cc1ccccc1,-21%[57 µM],6%,?,-12,-6,?
CC1=C(C(=O)Nc2cccc(C)c2C)C2(CCCCC2)OC1=O,25%,-2%,-13%,.,.,-9%
CCc1ccc(-c2nc(CS(=O)CC(=O)NCCc3ccc(C)cc3)c(C)o2)cc1 (stereo unspecified),42%,6%,-3%,.,.,-14%
Cc1cc2ccccc2n1-c1ccc(C(=O)N2CCC(C(=O)NCc3ccccc3Cl)CC2)s1,25%,5%,-17%,.,.,-11%
O=C1C2C3C=CC(C3)C2C(=O)N1c1ncn[nH]1 (stereo unspecified),?,16µM*,?,-9,7,50µM*
CCCSc1ncc(Cl)c(C(=O)Nc2ccc(S(=O)(=O)N3CCCCC3C)cc2)n1 (stereo unspecified),22%,4%,-18%,.,.,-14%
COc1ccc(C(=O)Nc2nnc(SCc3cc(=O)c4cc(C)ccc4[nH]3)s2)cc1OC,28%[57 µM],5%,3%,.,.,-26%
O=[N+]([O-])c1ccccc1CN1CCN(Cc2c[nH]c3ccccc23)CC1,?,-4%,50µM*,-10,-14,10µM*
CCc1nnc(NS(=O)(=O)c2ccc(NC(=S)NC(=O)/C=C/c3ccc(OC)cc3)cc2)s1,?,1%,?,0,15,32µM*
